The values below come from PubChem BioAssay.

The AC50 is the concentration at which the activity in the assay is half-maximal.

Records with an inconclusive call do not appear. Calls of active or inactive are those of the source. Unless noted, the limit is not given here; nearly all actives have AC50 up to about 26 µM. Where a SMILES comes first, the peptide text is derived from it. [ ]: non-standard residue; d: D form. The star is where a group is joined. Sta = CC(C)C[C@H](N)[C@@H](O)CC(=O)O; Isovaleryl = CC(C)CC(=O)*

Test [1] in a line: viability loss in pontine glioma line – cell-based, JHH-DIPG-1, MIPE4.0, CellTiter-Glo, qHTS, dose response (AID 1347062; cut-off not given, nearly all actives have AC50 up to about 27 µM;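 as to AC50: cells exposed to compound for two days before readout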). As to conditions: JHH-DIPG-1 viability, CellTiter-Glo ATP luminescence. On the technique in general: ATP-based viability assays read luminescence as a measure of living cells.
A short description of test [2]: viability loss in pontine glioma line – cell-based, SU-DIPG-IV, MIPE4.0, CellTiter-Glo, qHTS, dose response (AID 1347063; cut-off not given, nearly all actives have AC50 up to about 30 µM;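 also: compound exposure lasted 48 hours before the viability readout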). As to conditions: CellTiter-Glo ATP luminescence.
The nature of test [3]: viability loss in pontine glioma line – cell-based, SU-DIPG-XIII, MIPE5.0, CellTiter-Glo, qHTS, dose response (AID 1347064; cut-off not given, nearly all actives have AC50 up to about 23 µM;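 as to AC50: cells exposed to compound for 48 hours before the viability read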). As to conditions: CellTiter-Glo ATP luminescence.
A short description of test [4]: viability loss in pontine glioma line – cell-based, SU-DIPG-XXV, MIPE5.0, CellTiter-Glo, qHTS, dose response (AID 1347065).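 Also: cells exposed to compound for 48 hours before ATP readout.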 As to conditions: CellTiter-Glo ATP luminescence.
The nature of test [5]: JHH-DIPG-1 glioma cell viability, MIPE5.0 library, CellTiter-Glo luminescence, qHTS (AID 1347067).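 Also: cells exposed to compound for 48 hours before readout.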 As to conditions: JHH-DIPG-1 glioma viability, CellTiter-Glo ATP luminescence.
Test [6] in a line: compounds altering HSF1 focus formation in cells – imaging, Selleck Cancer Library (AID 1347162; in the data active = plate-normalised HSF1 focus index below about 0.46). As to conditions: human cells, HSF1 nuclear foci imaging, at 10 µM; SSMD: measured here: HSF1 foci SSMD mean; cell count: measured here: cell number; plate-normalised HSF1 focus index: stronger effect = lower value.
The nature of test [7]: blockers of cellular phospholipid synthesis – cell-based, LOPAC library, screen 4, primary screen (AID 1347384; call rule not given here). As to conditions: animal cells, phospholipid biosynthesis inhibition screen; at 10 µM.
The nature of test [8]: compounds altering viability of human ES cells (AID 493140; call rule not given here;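 also: cells exposed to compounds for four days before counting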). As to conditions: human embryonic stem cell survival screen; stronger effect = higher value.
The target of test [9] is Mitogen-activated protein kinase 7 (Homo sapiens) (UniProt Q13164). Description: Gal4-ERK5 driven luciferase induction – cell-based, HTS, primary screen (AID 1508626;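 active = luciferase signal above three times the same-plate solvent-only control wells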;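 also: luciferase driven by Gal4-ERK5 fusion binding five Gal4 sites before minimal TATA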). As to conditions: HeLa Gal4-ERK5 transactivation, 18 h, at 5 µM, stronger effect = higher value.
Sequence of Mitogen-activated protein kinase 7 (Homo sapiens) (Q13164 whole entry, looked up, the tested form may be a part): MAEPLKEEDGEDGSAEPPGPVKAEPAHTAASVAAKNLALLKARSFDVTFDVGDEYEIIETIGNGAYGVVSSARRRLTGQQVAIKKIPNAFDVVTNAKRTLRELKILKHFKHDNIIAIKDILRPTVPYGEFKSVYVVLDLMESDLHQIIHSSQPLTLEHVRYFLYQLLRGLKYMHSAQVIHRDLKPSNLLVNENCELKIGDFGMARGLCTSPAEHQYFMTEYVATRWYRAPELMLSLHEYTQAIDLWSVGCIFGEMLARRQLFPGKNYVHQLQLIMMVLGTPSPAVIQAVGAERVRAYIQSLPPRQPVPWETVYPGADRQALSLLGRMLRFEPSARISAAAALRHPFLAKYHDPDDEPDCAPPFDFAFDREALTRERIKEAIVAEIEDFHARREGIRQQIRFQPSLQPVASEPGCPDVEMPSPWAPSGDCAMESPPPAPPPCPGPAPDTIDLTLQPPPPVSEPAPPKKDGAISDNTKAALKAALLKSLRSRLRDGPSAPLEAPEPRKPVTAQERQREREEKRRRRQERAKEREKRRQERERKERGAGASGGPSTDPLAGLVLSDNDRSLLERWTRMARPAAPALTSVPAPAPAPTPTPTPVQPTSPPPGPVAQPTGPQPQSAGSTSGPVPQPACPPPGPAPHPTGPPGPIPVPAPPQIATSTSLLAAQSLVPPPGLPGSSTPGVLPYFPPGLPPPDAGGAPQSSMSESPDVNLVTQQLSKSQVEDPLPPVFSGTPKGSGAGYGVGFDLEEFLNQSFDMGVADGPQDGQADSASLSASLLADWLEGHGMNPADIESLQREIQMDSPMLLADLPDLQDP

Turning to `CS(=O)(=O)CCNCc1ccc(-c2ccc3ncnc(Nc4ccc(OCc5cccc(F)c5)c(Cl)c4)c3c2)o1`, the AC50 in test [1] was 18.7 µM (active); in test [2], 11.8 µM (active); in test [3] it was 18.6 µM (active); in [4], 13.2 µM (active); in test [5] it was 20.9 µM (active).
On to `CC(C)CC(=O)N[C@H](C(=O)N[C@H](C(=O)N[C@@H](CC(C)C)[C@@H](O)CC(=O)N[C@@H](C)C(=O)N[C@@H](CC(C)C)[C@@H](O)CC(=O)O)C(C)C)C(C)C` (Isovaleryl-VV[Sta]A[Sta]-OH), for which the outcome in [1], in test [2], in test [3], in test [4] and in test [5] was inactive.
For `CC(=O)SC[C@@H](C)C(=O)N1CCC[C@H]1C(=O)N[C@@H](Cc1ccccc1)C(=O)O`, the result in [1], in test [2] and in test [5] was inactive.
Take `CCN(CC)CCNC(=O)c1c(C)[nH]c(/C=C2\C(=O)Nc3ccc(F)cc32)c1C`: the AC50 in test [1] was 10.8 µM (active); in [2] it was 9.59 µM (active); in test [3], 7.42 µM (active); in test [4] it was 4.17 µM (active); in test [5] it was 3.72 µM (active). In addition, the SSMD in test [6] was -0.842. Moreover, the cell count in test [6] came out at 6750. Also, in [6], the plate-normalised HSF1 focus index was 0.967 (inactive). Also, the result in test [7] was inactive.
As to `Nc1ccn(C[C@@H](CO)OCP(=O)(O)O)c(=O)n1`, the call in [1], in test [2], in test [3], in test [4] and in [5] was inactive.
`CCOC(=O)[C@H](CCc1ccccc1)N[C@H]1CS[C@H](c2cccs2)CN(CC(=O)O)C1=O`: the values for the AC50 in test [1] and in test [2] were 0.59 µM (active) and 1.87 µM (active), respectively. Further, the outcome in test [3], in test [4] and in [5] was inactive.
Consider `C[C@H]1C[C@H]2[C@@H]3CCC4=CC(=O)C=C[C@]4(C)[C@H]3C(=O)C[C@]2(C)[C@@]1(O)C(=O)CO`, for which the molecule was classed as inactive in test [1], in test [2], in [4] and in test [5].
As for `CNC(=O)c1cc(Oc2ccc(NC(=O)Nc3ccc(Cl)c(C(F)(F)F)c3)cc2)ccn1`, the AC50 is 18.7 µM (active) in [1], 20.9 µM (active) in [2], 10.5 µM (active) in [4] and 4.17 µM (active) in [5]. The molecule further gave an SSMD in test [6] of 0.678. In [6], this molecule returned a cell count of 6960. In test [6], the plate-normalised HSF1 focus index was 1.05 (inactive).
As for `NS(=O)(=O)c1cc(Cl)c(Cl)c(S(N)(=O)=O)c1`, the survival in test [8] was 2 (inactive). For the same molecule, the molecule was called inactive in [1], in test [2], in test [4] and in [5].
As to `COC(=O)C1=C(C)NC(C)=C(C(=O)OCCCN2CCC(c3ccccc3)(c3ccccc3)CC2)C1c1cccc([N+](=O)[O-])c1` (stereo unspecified), the call in [1] and in test [2] was inactive. In addition, the AC50 in test [3] is 13.2 µM (active); in test [4], 8.33 µM (active).
With `CSCC[C@H](NC(=O)[C@H](Cc1c[nH]c2ccccc12)NC(=O)CCNC(=O)OC(C)(C)C)C(=O)N[C@@H](CC(=O)O)C(=O)N[C@@H](Cc1ccccc1)C(N)=O`, the call in test [1], in test [2], in test [3], in test [4] and in test [5] was inactive.
For the molecule `Clc1ccc(Nc2nnc(Cc3ccncc3)c3ccccc23)cc1`, the molecule was called inactive in [1]. Besides, in test [3], the outcome was inactive. In addition, the AC50 in [4] was 20.9 µM (active). For the same molecule, in [5], the AC50 was 18.6 µM (active). For the same molecule, in [6], the SSMD was found to be 2.9, the cell count was 7070 and the plate-normalised HSF1 focus index was 1.15 (inactive).
On to `COC(c1ccccc1)(c1ccccc1)[C@H](Oc1nc(C)cc(C)n1)C(=O)O`, for which the molecule was called inactive in [1], in test [2], in [4] and in test [5].
For `O=c1cc(O)c(Cl)c[nH]1`, the molecule was called inactive in test [3], in test [4] and in test [5].
On to `NC(=O)c1ncn([C@@H]2O[C@H](CO)[C@@H](O)[C@H]2O)c1N`, for which the result in test [1], in [3], in test [4] and in test [5] was inactive. In addition, the luciferase signal in [9] is 16 AU (inactive).
